Measurements: PubChem BioAssay (NCI)
Compounds without any hit were thinned out: in the full panel of roughly 83,000, 20% have a hit.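 Cell lines were cultured in 96-well plates, exposed to a single compound concentration, and assessed for percent growth 48 hours later.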 Unmarked numbers belong to inactive results. Active and inactive are the calls of the source. The calls were made as follows: active = growth percent below 10; inactive = the rest.

tested on: 786-0 renal; experiment: NCI-60 one-dose screen, 48 h (100 = growth as untreated, 0 = no growth, -100 = all killed); settings: 10 µM unless noted

Compound | growth
COc1ccc(C(=O)CSc2nnc(-c3cc(-c4ccccc4)nc4ccccc34)o2)cc1 | 106%
O=C(O)c1cc([N+](=O)[O-])ccc1Br | 102%
O=C(Nc1ccc(Oc2ccc(F)cc2)c(Cl)c1)c1cccnn1 | 105%
Cc1cc(-c2ccc(N=Nc3c(S(=O)(=O)O)cc4cc(S(=O)(=O)O)cc(N)c4c3O)c(C)c2)ccc1N=Nc1cc(S(=O)(=O)O)c2ccccc2c1O | 104%
COc1cc2c(cc1OCCCN1CCN(CCCOc3cc4c(cc3OC)C(=O)N3C[C@H](F)C[C@H]3C=N4)CC1)N=C[C@@H]1C[C@@H](F)CN1C2=O | 12.4%
Cc1nc(Cl)cc(N(c2cc(Cl)nc(C)n2)c2ncc(C(=O)Nc3c(C)cccc3Cl)s2)n1 | 40.1%
Cn1cc(-c2noc(-c3cn(C)c4ncc(Br)cc34)n2)c2cc(Cl)ccc21 | 53.7%
C=C(C)[C@@H]1CC[C@]2(C(N)=O)CC[C@]3(C)[C@H](CC[C@@H]4[C@@]5(C)C/C(=C/c6cccnc6)[C@H](O)C(C)(C)[C@@H]5CC[C@]43C)[C@@H]12 | 22.7% [100 µM]
Nc1nc(Nc2ccccc2)c2ncn(Cc3ccc4c(c3)OCO4)c2n1 | 54.8%
C[n+]1c2ccccc2nc2c(N)cc(N)cc21 | 62.2%
CCOC(=O)c1cc(C(=O)c2ccc(OC)c(OC)c2)n2ccc(-c3ccccn3)cc12 | 101%
O=C(NNc1ccc(-c2ccccc2)nn1)c1ccccc1 | 93.3%
CCOC(=O)c1nc2c3ccccc3ccn2c1C(=O)OC | 93.8%
c1cc2ccc3cc2cc1CNCCN1CCNCc2ccc4ccc(cc4c2)CNCCN(CCNC3)CCNCc2ccc3ccc(cc3c2)CNCC1 | 89.7%
Cn1cc(-c2nnc(-c3cn(C)c4ncc(Br)cc34)s2)c2cc(Br)ccc21 | 93.5%
O=C1/C(=C/c2cccc(OCc3ccccc3)c2)Oc2cc(OCCN3CCCCC3)ccc21 | 67.7%
CN(Cc1cccc(C(F)(F)F)c1)C(=O)[C@@H](CC(=O)N1CCC(N2CCCCC2)CC1)N1C(=O)[C@@H](N2C(=O)OC[C@@H]2c2ccccc2)[C@H]1/C=C/c1ccccc1 | 75.4%
Cc1cc(NN=C(c2ccc(O)cc2)c2ccc(O)cc2)c([N+](=O)[O-])cc1[N+](=O)[O-] | -5.42% (active)
CCOC(=O)CCC[P+](c1ccccc1)(c1ccccc1)c1ccccc1 | 101%
CCN(CC)c1ccc(/C=C/c2ccc3cc(C)ccc3[n+]2CC)cc1 | 16.2%
O=C(N/N=C/c1ccc([N+](=O)[O-])cc1)c1ccc(Br)o1 | 91.7%
CC(C)C1=NOC(=O)C1=Cc1cn(-c2ccccc2)nc1-c1ccc(Br)cc1 | 82.9%
COc1ncnc2c(-c3ccccc3)cn(COCc3ccccc3)c12 | 60.7%

tested on: COLO 205 colon; experiment: as above; settings: 10 µM unless noted

Compound | growth
NC(=O)CC1C=CCC1 (stereo unspecified) | 114%
CC(=O)Nc1ccc(C=Nc2ccc3ccccc3c2)cc1 | 115%
O=[N+]([O-])c1ccc(O)c(-c2nc3ccccc3s2)c1 | 103%
CCOC(=O)c1nn(C2CCCCO2)c2ccc(NC(=O)Cn3nnc4ccccc43)cc12 (stereo unspecified) | 120%
COC(=O)c1cc2c(=O)[nH]cc3c2c(n1)CCC3 | 106%
CCCCCn1c(C)cc(/C=C\c2ccc3cc(C)ccc3[n+]2C)c1C | -92.5% (active)
O=c1[nH]c2cc(Cl)c(Cl)cc2n2cc3ncccc3c12 | 90.4%
c1nc(N2CCOCC2)c2[nH]ccc2n1 | 113%
CCCC[C@@H](C=O)NC(=O)[C@H](CC(C)C)NC(=O)[C@H](CC(C)C)NC(=O)OCc1ccccc1 | -3.03% (active)
CNC(=O)c1cc(Oc2ccc3nc(NC(=O)c4ccc5ncccc5c4)sc3c2)ccn1 | 95.8%
CC(C)(C)OC(=O)N1C=C/C(=C\Cn2cc(-c3ccccc3)nn2)CC1 | 109%
CC[C@@H]1NC(=O)[C@@H]2CCCCN2C(=O)[C@@H]2CCCN2C(=O)[C@@H](NC(=O)[C@H](Cc2cc(F)cc(F)c2)NC(=O)Nc2ccc(C3CC3)cc2F)[C@H](C)OC(=O)[C@@H]2C[C@@H](C)CN2C1=O | -40.4% (active)
CCCSc1nc(N)nc2nc[nH]c12 | 113%
O=C(Nc1ccc(F)cc1)c1ccccc1 | 113%
COc1ccc(-c2ccc(NNC(=O)c3ccc(F)cc3)nn2)cc1OC | 75.6%
COc1ccc(C(=O)CSc2nnc(-c3cc(-c4ccccc4)nc4ccccc34)o2)cc1 | 122%
O=C(O)c1cc([N+](=O)[O-])ccc1Br | 115%
O=C(Nc1ccc(Oc2ccc(F)cc2)c(Cl)c1)c1cccnn1 | 112%
Cc1cc(-c2ccc(N=Nc3c(S(=O)(=O)O)cc4cc(S(=O)(=O)O)cc(N)c4c3O)c(C)c2)ccc1N=Nc1cc(S(=O)(=O)O)c2ccccc2c1O | 110%

Compound | growth
COc1cc2c(cc1OCCCN1CCN(CCCOc3cc4c(cc3OC)C(=O)N3C[C@H](F)C[C@H]3C=N4)CC1)N=C[C@@H]1C[C@@H](F)CN1C2=O | -47.1% (active)
Cc1nc(Cl)cc(N(c2cc(Cl)nc(C)n2)c2ncc(C(=O)Nc3c(C)cccc3Cl)s2)n1 | 67.7%
Cn1cc(-c2noc(-c3cn(C)c4ncc(Br)cc34)n2)c2cc(Cl)ccc21 | 66.4%
C=C(C)[C@@H]1CC[C@]2(C(N)=O)CC[C@]3(C)[C@H](CC[C@@H]4[C@@]5(C)C/C(=C/c6cccnc6)[C@H](O)C(C)(C)[C@@H]5CC[C@]43C)[C@@H]12 | -36.6% [100 µM] (active)
Nc1nc(Nc2ccccc2)c2ncn(Cc3ccc4c(c3)OCO4)c2n1 | 47%
C[n+]1c2ccccc2nc2c(N)cc(N)cc21 | 49.8%
CCOC(=O)c1cc(C(=O)c2ccc(OC)c(OC)c2)n2ccc(-c3ccccn3)cc12 | 65.5%
O=C(NNc1ccc(-c2ccccc2)nn1)c1ccccc1 | 107%
CCOC(=O)c1nc2c3ccccc3ccn2c1C(=O)OC | 104%
c1cc2ccc3cc2cc1CNCCN1CCNCc2ccc4ccc(cc4c2)CNCCN(CCNC3)CCNCc2ccc3ccc(cc3c2)CNCC1 | -32.7% (active)
Cn1cc(-c2nnc(-c3cn(C)c4ncc(Br)cc34)s2)c2cc(Br)ccc21 | 105%
O=C1/C(=C/c2cccc(OCc3ccccc3)c2)Oc2cc(OCCN3CCCCC3)ccc21 | 93.8%
CN(Cc1cccc(C(F)(F)F)c1)C(=O)[C@@H](CC(=O)N1CCC(N2CCCCC2)CC1)N1C(=O)[C@@H](N2C(=O)OC[C@@H]2c2ccccc2)[C@H]1/C=C/c1ccccc1 | 72.2%
Cc1cc(NN=C(c2ccc(O)cc2)c2ccc(O)cc2)c([N+](=O)[O-])cc1[N+](=O)[O-] | 98.6%
CCOC(=O)CCC[P+](c1ccccc1)(c1ccccc1)c1ccccc1 | 71.6%
CCN(CC)c1ccc(/C=C/c2ccc3cc(C)ccc3[n+]2CC)cc1 | -21.7% (active)
O=C(N/N=C/c1ccc([N+](=O)[O-])cc1)c1ccc(Br)o1 | 116%
CC(C)C1=NOC(=O)C1=Cc1cn(-c2ccccc2)nc1-c1ccc(Br)cc1 | 97.8%
COc1ncnc2c(-c3ccccc3)cn(COCc3ccccc3)c12 | 78.3%
